# Compounds with a hit are over-represented: about 22% of the library has one in this group of screens.
# CYP2C9 act – human CYP2C9 activators, primary screen, biochemical, luminescence; Cytochrome P450 2C9 (Homo sapiens), P11712; recombinant CYP2C9, luciferin-H conversion; active compounds read high; factor 1 = untreated enzyme, 0 = blocked; activation factor at 5 µM; actives 1.4% (n = 96,000);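 active = activation factor of 2 or more for CYP2C9 at a 5 µM dose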;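 also: 0 = sulfaphenazole-blocked wells and 1 = vehicle-only wells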
# CYP2C19 inh – blockers of cytochrome P450 2C19 activity – biochemical, luminescence, ADME assay, primary screen; P33261; CYP2C19 Supersomes, luciferin-H EGE luminescence, 30 min; inhibition, % at 5 µM; actives 21% (n = 96,000); AID 778, 2007;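 active = CYP2C19 inhibition above a set limit at 5 µM in the primary screen, cut at about 50% in these data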;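 also: plate controls were negative control wells for no effect and 2.5 mM tranylcypromine positive control for full effect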
# Target sequence (P33261 whole entry, looked up): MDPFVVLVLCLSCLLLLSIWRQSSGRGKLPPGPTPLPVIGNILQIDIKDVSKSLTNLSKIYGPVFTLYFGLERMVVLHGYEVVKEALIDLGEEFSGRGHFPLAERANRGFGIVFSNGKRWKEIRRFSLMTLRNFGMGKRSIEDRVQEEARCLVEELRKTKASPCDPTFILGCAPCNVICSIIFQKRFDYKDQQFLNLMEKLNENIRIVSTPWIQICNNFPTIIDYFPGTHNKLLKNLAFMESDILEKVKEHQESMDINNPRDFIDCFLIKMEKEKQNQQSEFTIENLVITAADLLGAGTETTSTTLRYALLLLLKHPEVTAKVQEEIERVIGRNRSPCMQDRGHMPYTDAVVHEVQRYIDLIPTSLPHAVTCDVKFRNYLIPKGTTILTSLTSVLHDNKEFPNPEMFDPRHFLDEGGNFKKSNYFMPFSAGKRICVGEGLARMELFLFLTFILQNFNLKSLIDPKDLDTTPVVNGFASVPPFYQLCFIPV
# Measles CPE – compounds protecting cells from measles virus cytopathic effect, primary screen, measles RdRp inhibitor project, single point, MLSMR library, absorbance; Measles virus-infected cells, CPE protection; protection (pct of control), % at 4 µM; actives 1.5% (n = 140,000); AID 841, 2007; in the data active = protection mostly above about 24%, no sharp cut-off; inactive = mostly below about 26%
# CYP2C9 inh – blockers of cytochrome P450 2C9 activity – biochemical, luminescence, ADME assay, primary screen. inhibition, % at 5 µM. P11712. CYP2C9 Supersomes, luciferin-H conversion. actives 20% (n = 96,000);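 active = blocking of liver enzyme CYP2C9 beyond about 50% at 5 µM, limit read from the data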
# CYP2C19 activ – human CYP2C19 activators, primary screen, biochemical, luminescence; Cytochrome P450 2C19 (Homo sapiens), P33261; recombinant CYP2C19, luciferin-H EGE luminescence; active compounds read high; 0 = fully inhibited enzyme, 1 = untreated enzyme; activation factor at 5 µM; 96,000 tested, under 10 active;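 active = activation factor of at least 2 at 5 µM in the primary screen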;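 also: 0 = wells with 2.5 mM tranylcypromine and 1 = vehicle-only wells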
# * hit, by the source's call; nt = no result given.
SMILES,CYP2C9 act,CYP2C19 inh,Measles CPE,CYP2C9 inh,CYP2C19 activ
COC(=O)C1CCN(Cc2ccc(C)cc2)CC1,0.9,85.4*,7.3,12.1,0.1
CCCC(C)NS(=O)(=O)c1ccccc1 (configuration not stated),0.5,85.9*,15.7,54.1*,0.1
CCOC(=O)N1CCC(NC(=O)Cn2nc(-c3ccccc3)ccc2=O)CC1,1,4.0,22.3,-3.6,1
COc1ccc(CC(=O)OCC(=O)NC(=O)NC23CC4CC(CC(C4)C2)C3)cc1,0.3,31.8,2.8,65.8*,0.7
CCN1CCN(C(=S)NCC(C)C)CC1,nt,nt,36.6,nt,nt
O=C(CCNS(=O)(=O)c1cccc2nsnc12)NCc1cccs1,1.7,16.3,2.9,-66.7,0.8
Cc1c(C)n(C(=O)CSc2nncn2C)c2ccccc12,2.2*,42.2,6.1,-115.1,0.6
CC(=O)OCCSc1c(-c2ccccc2)c2cc(Cl)ccc2[nH]c1=O,nt,nt,8.5,nt,nt
CCCN(CCC)S(=O)(=O)c1ccc(NC(=O)c2cc(C(=O)OC)cc([N+](=O)[O-])c2)cc1,1,17.5,3.3,-1.5,0.8
Cc1ccc(CSCc2nnc(SCC(=O)N3CCN(c4ccccc4)CC3)n2C)cc1,0.2,59.7*,8.3,78.4*,0.4
Cc1ccc(C)c2c(SC(C)C(=O)NCc3ccco3)nc(-c3ccccc3)nc12 (configuration not stated),nt,nt,8.9,nt,nt
CC(=O)N1CC[n+]2c(-c3ccc(Cl)cc3)csc21,nt,nt,9.0,nt,nt
O=C(CCc1ccc(S(=O)(=O)NCCc2ccccc2)cc1)NCc1ccco1,nt,nt,6.2,nt,nt
C=CCC(=O)OCC(=O)Nc1ccc(Oc2ccccc2)cc1,1.1,5.7,nt,-6.1,0.9
NS(=O)(=O)c1ccc(CCNc2nc(CN3CCOCC3)nc3sc4c(c23)CCC4)cc1,0.7,-4.1,nt,33.7,1
O=C(NCC(c1cccs1)N1CCOCC1)c1cc([N+](=O)[O-])ccc1Cl (configuration not stated),nt,nt,10.3,nt,nt
O=C(CSCc1ccc(Cl)cc1)Nc1cccc(C(=O)Nc2ccccc2C(=O)O)c1,0,34.0,3.8,97.5*,0.7
Cc1sc2nc(CSc3cccc(C(F)(F)F)c3)[nH]c(=O)c2c1C,nt,nt,12.7,nt,nt
Cc1[nH][nH]c(=O)c1C(c1c(C)[nH][nH]c1=O)c1cn(Cc2ccccc2Cl)c2ccccc12,nt,nt,3.1,nt,nt
CCOC(=O)COc1ccc(CCNC(C)=O)cc1,2.1*,-12.7,7.1,-110.9,1.1
Cc1ccc2nsnc2c1S(=O)(=O)N1CCN(Cc2ccc3c(c2)OCO3)CC1,0.3,97.3*,23.9,72.9*,0
N/C(CN1CCCC1=O)=N\OC(=O)c1ccccc1Cl,1.1,-1.5,2.3,-5.1,1
CN1C(=O)c2ccccc2N(C)C1c1ccc2c(c1)OCO2 (configuration not stated),0.3,81.4*,16.8,69.2*,0.2
COc1ccc(N2CCN(S(=O)(=O)c3cccc4cccnc34)CC2)cc1,2.6*,81.5*,12.8,-155.1,0.2
COc1ccc(Cl)cc1N(CC(=O)Nc1ccc2c(c1)OCCO2)S(C)(=O)=O,0.3,76.2*,8.4,69.0*,0.2
SMILES,CYP2C9 act,CYP2C19 inh,Measles CPE,CYP2C9 inh,CYP2C19 activ
COC(=O)c1ccc(NS(=O)(=O)c2cc(C)ccc2OC)cc1,0.4,12.7,18.3,55.4*,0.9
CCCc1nc(SCc2ccccc2Cl)n[nH]1,1.1,30.8,20.9,-11.7,0.7
O=C(CC1CC2CCC1C2)OCC(=O)c1c[nH]c2ccccc12 (configuration not stated),1.2,70.2*,19.6,-18.5,0.3
CCC(CO)NC(=O)c1cccc(S(=O)(=O)N2c3ccccc3CC2C)c1 (configuration not stated),0.9,73.4*,16.5,13.9,0.3
COc1cccc(OC)c1C(=O)N1CCN(S(=O)(=O)c2ccc(C)cc2)CC1,0.6,10.7,42.4*,35.3,0.9
CC1CCN(C(=S)c2ccc(O)cc2)CC1,1.1,45.3,14.2,-9.4,0.5
COc1ccc(CCNC(=O)CSc2nnc(Cc3csc(N)n3)n2C)cc1OC,0.5,-12.9,15.9,51.0*,1.1
CC(OC(=O)CCCc1nc2ccccc2s1)C(N)=O (configuration not stated),1.2,15.8,28.9*,-18.1,0.8
NCCCCCNC(=O)/C=N\O,1,-6.4,14.8,-2.4,1.1
CCCc1[nH][nH]c(=O)c1C(c1ccccc1)C(C#N)C#N (configuration not stated),0.4,57.6*,3.0,62.3*,0.4
O=C1CCC(=O)N1OCCCOc1ccc2c(c1)CCC2,1.1,6.2,7.4,-10.2,0.9
Cc1ccccc1NS(=O)(=O)c1ccc2[nH]cc(C(=O)N(C)Cc3ccco3)c(=O)c2c1,0.8,14.4,6.7,24.7,0.9
O=C(CCCOc1ccccc1)Nc1ncccn1,nt,nt,6.7,nt,nt
CCOC(=O)c1c(NC(=O)CC2SC(=NC)N(C)C2=O)sc(C)c1C (configuration not stated),0.7,34.4,0.6,31.5,0.7
Cc1ccc(/C=C/C(=O)c2c(C)cc(C)[nH]c2=O)cc1,1.4,88.9*,28.8,-43.9,0.1
CC(C)NS(=O)(=O)c1ccc(OCC(=O)NCc2ccccc2)cc1,0.4,43.4,1.7,60.9*,0.6
CC(C)C(c1nnnn1C(C)(C)C)N1CCC(Cc2ccccc2)CC1 (configuration not stated),nt,nt,5.9,nt,nt
O=C(CSc1nc2ccc(Cl)cc2[nH]1)N1CCN(C(=O)c2ccco2)CC1,nt,nt,17.6,nt,nt
CCN(CC)c1ccc(/C=N/NC(=O)C(O)(c2ccccc2)c2ccccc2)o1,nt,nt,4.5,nt,nt
O=C(NC(=S)Nc1ncc(Br)cc1Br)c1cncc(Br)c1,1.1,-14.3,39.8*,-11.4,1.1
COc1ccc(Cn2c(O)c(C=Nc3ccc(O)cc3)c3ccccc3c2=O)cc1,nt,nt,2.5,nt,nt
Cn1c(=O)n(-c2ccccc2)c(=O)c2c3c(sc21)COC(C)(C)C3,0.8,37.8,18.1*,22.6,0.6
Cc1cc(=O)oc(C)c1C(=O)N1CCN(C(c2ccccc2)c2ccccc2)CC1,0.6,39.5,2.5,35.5,0.6
Cc1ccc(CNc2ncc(-c3ccc4c(c3)OCO4)n2C)cc1,0.3,68.6*,11.2,74.4*,0.3

# Assay outcomes deposited in PubChem by several laboratories.
